In publication PMC11006913 one finds binding signal data, which are given here for two sequences.

Numbering of substitutions follows the chain as printed.

Holding throughout (test): PBM; 200 nM protein, PBS
Holding throughout (details): dsDNA, one strand shown

The target in test [1] is HESX1 (Homo sapiens, UniProt Q9UBX0 95-180, R165K).
Test [2] has as its target T1, SIX6 (Homo sapiens, UniProt O95475 114-200, L167I).
T1 sequence: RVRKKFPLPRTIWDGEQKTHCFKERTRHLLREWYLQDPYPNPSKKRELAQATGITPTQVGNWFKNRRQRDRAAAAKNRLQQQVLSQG

In test [3] the target is T2, SIX6 (Homo sapiens, UniProt O95475 114-200, L143V).
T2 sequence: T1 sequence with L30V, I54L

Test [4] addresses T3, SIX6 (Homo sapiens, UniProt O95475 114-200, H141N).
T3 sequence: T1 sequence with H28N, I54L

The target in test [5] is T4, SIX6 (Homo sapiens, UniProt O95475 114-200, T165P).
T4 sequence: T1 sequence with T52P, I54L

Test [6] addresses T5, SIX6 (Homo sapiens, UniProt O95475 114-200, L167M).
T5 sequence: T1 sequence with I54M

In test [7] the target is T6, SIX6 (Homo sapiens, UniProt O95475 114-200, L143M).
T6 sequence: T1 sequence with L30M, I54L

Test [8] has as its target T7, SIX6 (Homo sapiens, UniProt O95475 114-200, L143I).
T7 sequence: T1 sequence with L30I, I54L

The target in test [9] is T8, SIX6 (Homo sapiens, UniProt O95475 114-200, T165G).
T8 sequence: T1 sequence with T52G, I54L

Test [10] deals with HESX1 (Homo sapiens, UniProt Q9UBX0 95-180).
The target of test [11] is T9, SIX6 (Homo sapiens, UniProt O95475 114-200, T139Q).
T9 sequence: T1 sequence with T26Q, I54L

Test [12] addresses T10, SIX6 (Homo sapiens, UniProt O95475 114-200, T165A).
T10 sequence: T1 sequence with T52A, I54L

Test [13] addresses T11, SIX6 (Homo sapiens, UniProt O95475 114-200, L167V).
T11 sequence: T1 sequence with I54V

Test [14] addresses HESX1 (Homo sapiens, UniProt Q9UBX0 95-180, R109Q).
For test [15], the target named is T12, SIX6 (Homo sapiens, UniProt O95475 114-200).
T12 sequence: T1 sequence with I54L

The target in test [16] is T13, SIX6 (Homo sapiens, UniProt O95475 114-200, T165I).
T13 sequence: T1 sequence with T52I, I54L

Test [17] has as its target HESX1 (Homo sapiens, UniProt Q9UBX0 95-180, P111T).
Test [18] addresses HESX1 (Homo sapiens, UniProt Q9UBX0 95-180, F115L).
Test [19] deals with HOXA4 (Homo sapiens, UniProt Q00056 201-287, W262R).
The target in test [20] is HOXC10 (Homo sapiens, UniProt Q9NYD6 254-340).
In test [21] the target is HOXA2 (Homo sapiens, UniProt O43364 129-215, R185T).
Test [22] addresses HOXA4 (Homo sapiens, UniProt Q00056 201-287, R217L).
Another test addresses T14, NKX2-6 (Homo sapiens, UniProt A6NCS4 118-204, R150C).
T14 sequence: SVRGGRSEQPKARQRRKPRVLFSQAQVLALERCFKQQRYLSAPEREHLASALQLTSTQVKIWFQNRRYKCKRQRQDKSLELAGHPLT

In test [23] the target is ALX1 (Homo sapiens, UniProt Q15699 118-204, L144V).
The target in test [24] is HOXA2 (Homo sapiens, UniProt O43364 129-215, R185K).
Test [25] deals with ALX1 (Homo sapiens, UniProt Q15699 118-204, L144R).
In test [26] the target is HOXA4 (Homo sapiens, UniProt Q00056 201-287).
For test [27], the target named is HOXC10 (Homo sapiens, UniProt Q9NYD6 254-340, K271E).
For test [28], the target named is HOXA2 (Homo sapiens, UniProt O43364 129-215, Y150S).
Test [29] deals with ALX1 (Homo sapiens, UniProt Q15699 118-204).
Test [30] deals with HOXA4 (Homo sapiens, UniProt Q00056 201-287, W262F).
The target of test [31] is HOXA2 (Homo sapiens, UniProt O43364 129-215).
Chain of HOXA2 (Homo sapiens, UniProt O43364 129-215) (O43364 129-215): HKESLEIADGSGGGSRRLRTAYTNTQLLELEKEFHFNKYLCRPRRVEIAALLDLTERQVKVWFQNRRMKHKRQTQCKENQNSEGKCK

Chain of HESX1 (Homo sapiens, UniProt Q9UBX0 95-180, R109Q) (Q9UBX0 95-180 R109Q): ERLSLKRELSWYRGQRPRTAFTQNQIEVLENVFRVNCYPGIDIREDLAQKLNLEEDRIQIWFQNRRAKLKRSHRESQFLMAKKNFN
Chain of HESX1 (Homo sapiens, UniProt Q9UBX0 95-180, P111T) (Q9UBX0 95-180 P111T): as the sequence (Q9UBX0 95-180 R109Q) above, with Q15R, P17T counted along it
Chain of HESX1 (Homo sapiens, UniProt Q9UBX0 95-180, F115L) (Q9UBX0 95-180 F115L): as the sequence (Q9UBX0 95-180 R109Q) above, with Q15R, F21L counted along it
Chain of HESX1 (Homo sapiens, UniProt Q9UBX0 95-180, R165K) (Q9UBX0 95-180 R165K): as the sequence (Q9UBX0 95-180 R109Q) above, with Q15R, R71K counted along it
Chain of HESX1 (Homo sapiens, UniProt Q9UBX0 95-180) (Q9UBX0 95-180): as the sequence (Q9UBX0 95-180 R109Q) above, with Q15R counted along it
Chain of HOXA4 (Homo sapiens, UniProt Q00056 201-287, W262R) (Q00056 201-287 W262R): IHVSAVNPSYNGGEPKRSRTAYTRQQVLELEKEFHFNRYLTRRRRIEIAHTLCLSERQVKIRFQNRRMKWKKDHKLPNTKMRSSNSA
Chain of HOXC10 (Homo sapiens, UniProt Q9NYD6 254-340, K271E) (Q9NYD6 254-340 K271E): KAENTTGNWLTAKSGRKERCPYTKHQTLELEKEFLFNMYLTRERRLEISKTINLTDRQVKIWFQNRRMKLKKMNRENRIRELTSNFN
Chain of ALX1 (Homo sapiens, UniProt Q15699 118-204, L144R) (Q15699 118-204 L144R): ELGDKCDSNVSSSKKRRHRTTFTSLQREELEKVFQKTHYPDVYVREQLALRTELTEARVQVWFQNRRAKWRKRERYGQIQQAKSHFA
Chain of HOXC10 (Homo sapiens, UniProt Q9NYD6 254-340) (Q9NYD6 254-340): as the sequence (Q9NYD6 254-340 K271E) above, with E18K counted along it
Chain of ALX1 (Homo sapiens, UniProt Q15699 118-204) (Q15699 118-204): as the sequence (Q15699 118-204 L144R) above, with R27L counted along it
Chain of HOXA4 (Homo sapiens, UniProt Q00056 201-287, R217L) (Q00056 201-287 R217L): as the sequence (Q00056 201-287 W262R) above, with R17L, R62W counted along it
Chain of HOXA2 (Homo sapiens, UniProt O43364 129-215, R185T) (O43364 129-215 R185T): as the sequence (O43364 129-215) above, with R57T counted along it
Chain of ALX1 (Homo sapiens, UniProt Q15699 118-204, L144V) (Q15699 118-204 L144V): as the sequence (Q15699 118-204 L144R) above, with R27V counted along it
Chain of HOXA4 (Homo sapiens, UniProt Q00056 201-287) (Q00056 201-287): as the sequence (Q00056 201-287 W262R) above, with R62W counted along it
Chain of HOXA4 (Homo sapiens, UniProt Q00056 201-287, W262F) (Q00056 201-287 W262F): as the sequence (Q00056 201-287 W262R) above, with R62F counted along it
Chain of HOXA2 (Homo sapiens, UniProt O43364 129-215, Y150S) (O43364 129-215 Y150S): as the sequence (O43364 129-215) above, with Y22S counted along it
Chain of HOXA2 (Homo sapiens, UniProt O43364 129-215, R185K) (O43364 129-215 R185K): as the sequence (O43364 129-215) above, with R57K counted along it

In the case of CAGGCGCC, the binding signal was 6.55 upbm affinity estimate (log intensity, higher = more binding, comparable within an allelic series) in the test with HESX1 [1]; 8.87 upbm affinity estimate (log intensity, higher = more binding, comparable within an allelic series) in the test with SIX6 [2]; 8.82 upbm affinity estimate (log intensity, higher = more binding, comparable within an allelic series) in the test with SIX6 [3]; 8.85 upbm affinity estimate (log intensity, higher = more binding, comparable within an allelic series) with SIX6 [4]; 8.98 upbm affinity estimate (log intensity, higher = more binding, comparable within an allelic series) with SIX6 [5]; 8.93 upbm affinity estimate (log intensity, higher = more binding, comparable within an allelic series) with SIX6 [6]. In addition, the binding signal is 8.82 upbm affinity estimate (log intensity, higher = more binding, comparable within an allelic series) in the test with SIX6 [7]; 8.87 upbm affinity estimate (log intensity, higher = more binding, comparable within an allelic series) with SIX6 [8]; 8.8 upbm affinity estimate (log intensity, higher = more binding, comparable within an allelic series) in the test with SIX6 [9]; 6.51 upbm affinity estimate (log intensity, higher = more binding, comparable within an allelic series) with HESX1 [10]; 8.84 upbm affinity estimate (log intensity, higher = more binding, comparable within an allelic series) with SIX6 [11]; 8.89 upbm affinity estimate (log intensity, higher = more binding, comparable within an allelic series) in the test with SIX6 [12]. Moreover, the binding signal with SIX6 [13] is 8.89 upbm affinity estimate (log intensity, higher = more binding, comparable within an allelic series); in the test with HESX1 [14], 6.57 upbm affinity estimate (log intensity, higher = more binding, comparable within an allelic series); in the test with SIX6 [15], 8.81 upbm affinity estimate (log intensity, higher = more binding, comparable within an allelic series); in the test with SIX6 [16] it was 8.87 upbm affinity estimate (log intensity, higher = more binding, comparable within an allelic series); with HESX1 [17], 6.52 upbm affinity estimate (log intensity, higher = more binding, comparable within an allelic series); with HESX1 [18], 6.58 upbm affinity estimate (log intensity, higher = more binding, comparable within an allelic series).
For GCAGGCGC, the binding signal is 6.11 upbm affinity estimate (log intensity, higher = more binding, comparable within an allelic series) with HESX1 [1]; 9.8 upbm affinity estimate (log intensity, higher = more binding, comparable within an allelic series) with HOXA4 [19]; 9.86 upbm affinity estimate (log intensity, higher = more binding, comparable within an allelic series) with HOXC10 [20]; 5.98 upbm affinity estimate (log intensity, higher = more binding, comparable within an allelic series) in the test with HESX1 [10]; 6.79 upbm affinity estimate (log intensity, higher = more binding, comparable within an allelic series) with HOXA2 [21]; 9.64 upbm affinity estimate (log intensity, higher = more binding, comparable within an allelic series) with HOXA4 [22]. The binding signal was 9.36 upbm affinity estimate (log intensity, higher = more binding, comparable within an allelic series) with NKX2-6; 5.82 upbm affinity estimate (log intensity, higher = more binding, comparable within an allelic series) with ALX1 [23]; 10 upbm affinity estimate (log intensity, higher = more binding, comparable within an allelic series) with HOXA2 [24]; 5.84 upbm affinity estimate (log intensity, higher = more binding, comparable within an allelic series) with ALX1 [25]; 9.74 upbm affinity estimate (log intensity, higher = more binding, comparable within an allelic series) in the test with HOXA4 [26]; 9.87 upbm affinity estimate (log intensity, higher = more binding, comparable within an allelic series) with HOXC10 [27]. The binding signal with HESX1 [14] is 6.31 upbm affinity estimate (log intensity, higher = more binding, comparable within an allelic series); with HESX1 [17] it was 6.16 upbm affinity estimate (log intensity, higher = more binding, comparable within an allelic series); with HESX1 [18] it was 6.37 upbm affinity estimate (log intensity, higher = more binding, comparable within an allelic series); with HOXA2 [28] it was 10.3 upbm affinity estimate (log intensity, higher = more binding, comparable within an allelic series); with ALX1 [29] it was 5.72 upbm affinity estimate (log intensity, higher = more binding, comparable within an allelic series); with HOXA4 [30] it was 9.73 upbm affinity estimate (log intensity, higher = more binding, comparable within an allelic series). Also, the binding signal with HOXA2 [31] is 6.79 upbm affinity estimate (log intensity, higher = more binding, comparable within an allelic series).
